Source: PubChem BioAssay (Center for Chemical Genomics, University of Michigan)
Many of the other results were omitted from the sample, so hits are more common in it than they were.
Dicer processing – blocks human Dicer maturation of pre-miR-21 | z-score at 25 µM | cat-ELCCA pre-miR-21 Dicer processing, chemiluminescence; stronger effect = higher value | 47,000 compounds, 6% hits | Q9UPY3; in the data active = z-score above about 3, passing the limit was not always enough;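 also: higher signal means more uncleaved substrate so more Dicer inhibition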
Of the large screens only hits and unclear results are named; the others gave an inactive call.

OC(C#CCN1CCOCC1)(c1ccccc1)c1cccc(F)c1 (configuration not stated)	none
C/C(=N\NS(=O)(=O)c1ccc(C)cc1)c1ccc(OC(=O)c2ccc(Br)o2)cc1	none
CCc1nnc2sc(-c3ccc(C)c(NC(=O)C(C)(C)C)c3)nn12	none
Cc1ccc(CN2C(=O)C(O)(CC(=O)c3ccncc3)c3cc(Cl)ccc32)cc1 (configuration not stated)	Dicer processing 5
CCOC(=O)c1cccc(C(=O)O)n1	none
NC(CCc1ccccc1Cl)c1ccc2c(c1)OCCO2 (configuration not stated)	none
CCOC(=O)c1c(CN(CC)CC)oc2ccc(OC)cc12	none
N=C(N)SCc1ccc(F)cc1	none
CC1CN(C)c2ccccc2N(C)C1=O (configuration not stated)	none
O=c1onc(-c2ccccc2)n1-c1cccc(Cl)c1	none
CC1(C)CC(=O)c2sc(NC(=O)CSc3nc(-c4ccccc4)c(C#N)c(=O)[nH]3)nc2C1	Dicer processing 4.06
COc1ccc(C2Nc3ccccc3-c3cc(C)nn32)cc1 (configuration not stated)	none
CCCC1CC(C)(c2csc(Cc3ccc(OCC)cc3)n2)OC1=O (configuration not stated)	Dicer processing 4.89
COC(=O)COC(=O)c1ccc(Oc2nc(N(C)C)nc(N(C)C)n2)cc1	none
CC1(C)OC(=O)C2(C(=O)O1)C1C3C4CC5C6C4C1C6C2C53 (configuration not stated)	none
C1=CC2c3cc(-c4ccccc4)ccc3NC(c3ccncc3)C2C1 (configuration not stated)	none
COc1ccc(C(=O)/C=C/Sc2c(Cl)cccc2Cl)cc1	none
Cc1ccc(S(=O)(=O)Oc2c(Cl)cc(C(C)(C)C)cc2Br)cc1	none
COc1ccccc1N1CCN(C(=O)C2CCCCC2)CC1	none
Cc1ccc(N2C(=O)c3oc4ccccc4c(=O)c3C2c2cccc(O)c2)nc1 (configuration not stated)	none
CCCCC(=O)Nc1nc2ccccc2s1	none
O=C(c1c(F)cccc1F)N1CCN(c2cccc3[nH]ccc23)CC1	none
CNc1ccc(Br)cc1C(O)c1ccccc1 (configuration not stated)	Dicer processing 3.4
Cc1ccc(C2Nn3c(C)nnc3SC2C(=O)NCC2CCCO2)cc1 (configuration not stated)	none
CCC(=O)Nc1ncc([N+](=O)[O-])s1	none
COc1ccc(C2CC(=O)C3=C(C2)Nc2ccccc2NC3c2ccc(OC)c(O)c2)cc1 (configuration not stated)	none
CSc1nnc(NCc2cccc(Cl)c2)s1	none
O=C1c2ccccc2-c2c1c1ccccc1c(=O)n2Cc1ccc2c(c1)OCO2	Dicer processing 3.1
CC1(C)NC(=O)N(CC(O)COc2ccc(F)cc2)C1=O (configuration not stated)	none
Cc1ccc(C(=O)c2cc(O)c(O)c([N+](=O)[O-])c2)cc1	Dicer processing 8.45
CSc1ccc(C2Nc3ccccc3NC3=C2C(=O)CC(c2ccc4c(c2)OCO4)C3)cc1 (configuration not stated)	Dicer processing 4.6
Nc1ccc(-c2nc3ccc(N)cc3s2)cc1	none
C=CCSc1nc(C)c2cc(C)ccc2n1	none
O=C1SC(Nc2cccc(F)c2)C(=O)N1c1ccccc1 (configuration not stated)	Dicer processing 7.3
Cc1cc(=O)[nH]c(SCC(=O)c2ccc(F)cc2)n1	none
CC1CN(Cc2c(O)ccc3c(=O)c(Oc4ccc5ccccc5c4)c(C(F)(F)F)oc23)CC(C)O1 (configuration not stated)	none
CCC(=O)Oc1ccc2oc(C)c(C(=O)OCCOC)c2c1	none
O=C(COc1ccccc1Br)Nc1nccs1	none
CC1=N/C(=C\c2cc(F)cc(F)c2)C(=O)O1	none
Cc1ccc2c(C)c(C(=O)N(Cc3ccc(N(C)C)cc3)C3CCS(=O)(=O)C3)oc2c1 (configuration not stated)	Dicer processing 5.1
CCCS(=O)(=O)c1c(S(=O)(=O)CCC)c2ccccn2c1C(=O)c1ccc(F)cc1	Dicer processing 5
O=C(NCC1CCCO1)c1ccc(COc2ccc(F)cc2)o1 (configuration not stated)	none
O=C(Nc1ccc2c(c1)CS(=O)(=O)C2)c1cccs1	none
O=C1C2ON(c3ccccc3)C(c3ccco3)C2C(=O)N1c1ccccc1 (configuration not stated)	Dicer processing 3.5
COc1cc(C2Nc3ccccc3NC3=C2C(=O)CC(C)(C)C3)ccc1OCc1ccccc1 (configuration not stated)	none
COc1ccc(O)c(C2=NN3C(C2)c2ccccc2OC3c2cc(OC)ccc2OC)c1 (configuration not stated)	none
COc1ccccc1-c1nc2ccccc2c(=O)o1	none
Cc1cccc(OCc2nc(-c3cccc(C)c3)no2)c1	none
Cc1ccc(-c2nc(NC(=O)CSc3nnc(C)s3)ns2)cc1	none
COc1ccccc1N1C(=O)C2CCCCC2C1=O (configuration not stated)	none
CCOc1cc(C2C(C(=O)OCc3ccc(OC)cc3)=C(C)NC3=C2C(=O)CCC3)ccc1O (configuration not stated)	none
CCOC(=O)c1cnc(NNS(=O)(=O)c2ccc(C(F)(F)F)cc2)nc1C(F)(F)F	none
Cc1ccc(C(=O)/C(C#N)=C/c2cc(C(=O)c3ccc(Cl)cc3)cn2C)cc1	none
CC(C)(C)NC1=C(C#N)C(=O)NC(c2ccccc2O)S1 (configuration not stated)	Dicer processing 3.86
Cc1[nH]nc2c1C1=C(C(=O)CC(C)(C)C1)C(c1ccc(N(C)C)cc1)N2 (configuration not stated)	none
CCOC(=O)c1c(C)n(-c2cccc(Br)c2)c2ccc(O)cc12	Dicer processing 6.53
O=C(Nc1ccc(Cl)cc1)N1N=C2c3ccccc3CCC2C1c1cccs1 (configuration not stated)	none
O=S(=O)(CCS(=O)(=O)c1cccs1)c1ccc(Cl)cc1	none
O=[N+]([O-])c1cc(Cl)ccc1S(=O)(=O)c1ccc(Cl)cc1	none
CC(C)(C)NC(=S)Nc1cc(C(F)(F)F)ccc1Cl	none
C=CCOc1ccc(C2c3c(oc4ccccc4c3=O)C(=O)N2c2ccc(C)cn2)cc1OCC (configuration not stated)	none
O=[N+]([O-])c1ccsc1NCc1ccccc1	none
COC(=O)c1ccc(S(=O)(=O)N2CCC(O)CC2)n1C	none
CSc1ccc(C2Nc3ccccc3-c3cc(C)nn32)cc1 (configuration not stated)	Dicer processing 4.8
COc1ccc(C(Nc2cc(C)ccn2)c2ccc3ccc(C)nc3c2O)cc1 (configuration not stated)	none
Cc1nc(C(=O)N/N=C/c2[nH]ncc2Cl)cs1	none
Cc1ccsc1/C=C/c1nc(N)nc(-c2ccccc2O)n1	none
O=C(CCCSc1nc(-c2ccco2)cc(C(F)(F)F)n1)NCc1cccnc1	none
C=C(C)c1cccc(C(C)(C)NC(=O)NCCc2ccccc2)c1	none
COCCNC(=O)c1cc2sc3ccccc3c2s1	Dicer processing 3.85
COc1ccc(OC)c(S(=O)(=O)N2CCN(C)CC2)c1	none
CCOC(=O)C1(C)C(Br)=C(Nc2ccc(Cl)cc2)C(=O)N1c1ccccc1 (configuration not stated)	none
Cc1[nH]n(-c2ccccc2)c(=O)c1N=Nc1ccc(N2CCCCC2)cc1	Dicer processing 3.6
C=CCOc1ccc(C2c3c(oc4ccccc4c3=O)C(=O)N2c2nc(C)c(C)s2)cc1OCC (configuration not stated)	none
CC(=O)Nc1ccc(S(=O)(=O)Nc2nc(C)cc(C)n2)cc1	none
